Results published in PubChem BioAssay AID425 (Sanford-Burnham Center for Chemical Genomics, 2006).
“And” between values parts separate entries of the source, which are not always exact repeats. Identical values can stand only once. The campaign covered roughly 110,000 compounds. About 190 (0.17%) were called active. No stated cut-off is given here; in the data, active means inhibition above about 50%; inactive means the rest. The sample as a whole holds a higher share of actives than the screen did. Potency and affinity values are given separately.

Target: Dual specificity protein phosphatase 6 (Rattus norvegicus) (UniProt Q64346)
Assay: inhibition of rat DUSP6 enzyme activity – biochemical, in vitro, primary screen (AID 425);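 further: plate controls were vehicle for no effect and reference inhibitor for full effect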
Conditions: recombinant MKP-3 phosphatase activity, fluorescence; at 20 µM; hits give high values

Dual specificity protein phosphatase 6 (Rattus norvegicus), sequence (Q64346 whole entry, looked up): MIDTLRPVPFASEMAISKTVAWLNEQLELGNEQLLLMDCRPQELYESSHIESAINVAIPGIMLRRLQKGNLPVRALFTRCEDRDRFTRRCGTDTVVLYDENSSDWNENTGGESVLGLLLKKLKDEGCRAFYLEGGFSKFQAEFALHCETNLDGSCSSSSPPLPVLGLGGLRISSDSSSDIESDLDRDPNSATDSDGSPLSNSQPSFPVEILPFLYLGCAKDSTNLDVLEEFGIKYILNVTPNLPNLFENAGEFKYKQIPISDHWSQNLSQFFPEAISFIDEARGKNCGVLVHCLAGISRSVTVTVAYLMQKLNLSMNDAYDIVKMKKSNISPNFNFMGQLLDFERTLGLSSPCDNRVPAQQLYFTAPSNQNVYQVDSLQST

inhibition, active:
COc1ccc(Cl)cc1NC(=O)c1cc2nc(-c3ccccc3)cc(C)n2n1 63.8%
Cc1ccc(S(=O)(=O)Nc2cc(Sc3ncn[nH]3)c(O)c3ccccc23)cc1 56%
O=C(NCC1CCCO1)c1cc2nc(-c3ccc([N+](=O)[O-])cc3)cc(C(F)(F)F)n2n1 (stereo not drawn) 95.8%
O=C1NC(=S)N/C1=C/c1cc2c(cc1[N+](=O)[O-])OCO2 64.9%
O=C1c2ccccc2-c2onc3c(Br)cc(O)c1c23 87.7%
CN1C(=O)NC(=O)/C(=C/c2ccc(-c3ccc(Cl)cc3Cl)o2)C1=O 66.9%
CNc1ccc2c(O)cc(S(=O)(=O)O)cc2c1 65.1%
O=C(Nc1ccc(-c2nc3ccccc3[nH]2)cc1)c1cc2ccccc2o1 53.5%
Oc1c(Br)cc(Br)cc1C=Nc1ccc(Br)c2cccnc12 52.9%
CCOC(=O)c1c2c(n(C)c1CNC(C)C)C(=O)C(=O)c1ccc(Br)cc1-2 117%
CC(=O)C(C(C)=O)C1=C(Cl)C(=O)C(=O)c2ccccc21 71%
COc1cc(/C=C2/SC(=S)NC2=O)c([N+](=O)[O-])cc1OC 50.1%
Cc1ccc(C)n1-c1ccccc1C(=O)O 72.7%
Cc1cc(N2C(=O)NC(=O)/C(=C\c3ccc([N+](=O)[O-])o3)C2=O)ccc1Br 65.5%
CC(C)(C)C1=CC(N)=C(C(C)(C)C)C(=O)C1=O 86.4%

inhibition, inactive:
Cc1ccccc1NC(=O)C(C)NC(=O)C12CC3CC(CC(C3)C1)C2 (stereo not drawn) 1.2%
CCc1ccc(S(=O)(=O)Nc2ccc(OC(=O)c3ccc(Cl)cc3)cc2)cc1 0.4%
Cc1ccc(/C=N/n2cnnc2)cc1[N+](=O)[O-] -0.6%
Cc1ccc(C)n1-c1ccc(OCC(=O)O)cc1 25.7%
Oc1ccccc1/C=N/Nc1cc(N2CCCCC2)nc(N2CCCCC2)n1 -0.5%
CCN(CC)CCCNC(=O)c1cc2nc(-c3ccc([N+](=O)[O-])cc3)cc(C(F)(F)F)n2n1 1.9%
O=C(Nc1ccc(-c2nc3ccccc3[nH]2)cc1)c1ccc(Br)o1 8.1%
CCc1ccc(C=NC23CN4CN(CN(C4)C2)C3)s1 -1.3% and -8.8%
Cc1cc(N2C(=O)NC(=O)/C(=C\c3ccco3)C2=O)ccc1Br 42.1%
O=C1C=C/C(=N\S(=O)(=O)c2ccc(F)cc2)c2ccccc21 -2%
Cc1cc(C)n(C(=O)Nc2ccccc2)n1 4.3%
O=C(CN1C(=O)/C(=C/c2ccccc2)SC1=S)Nc1cccc(Br)c1 2.3%
Oc1ccc(Br)cc1C=Nc1ccc(Cl)c2cccnc12 14.2%
O=[N+]([O-])c1cccc(C2Nc3ccc4ccccc4c3C3C=CCC32)c1 (stereo not drawn) 8.7%
Cc1ccccc1NC(=O)CCCN1C(=O)/C(=C/c2cccc3c2OCO3)SC1=S 4.3%
Cc1ccc(S(=O)(=O)Nc2cc(Sc3nc4ccccc4[nH]3)c(O)c3ccccc23)cc1 8.1%
O=C1/C(=C/c2cccc3ccccc23)SC(=S)N1Cc1ccco1 1.1%
COc1ccc(NC(=O)Cn2nnc(C(N)=O)c2N)c(OC)c1 -7.2%
CCOc1ncccc1C(=O)OCC(=O)NCCc1ccc(OC)cc1 1.6%
COc1ccc2nc(SCC(=O)Nc3ccccc3)[nH]c2c1 -2.1%
COc1cccc(-c2cc(C(=O)Nc3c(C)nn(Cc4ccccc4)c3C)no2)c1 0.1%
O=C(O)c1ccc(-n2cccc2)cc1O 4.3%
O=C(Cn1nc(Cc2cccnc2)c2ccccc2c1=O)Nc1ccc2c(c1)OCO2 -0.1%
Brc1ccc(/C=N/n2c(-c3ccccc3)nnc2-c2ccccc2)cc1 -2.7%
C=CCN1C(=O)/C(=C\c2cc3c(cc2Br)OCO3)SC1=S 0.3%
CCOC(=O)c1c(C)n(C)c2ccc(OC(C)C(=O)OC)cc12 (stereo not drawn) -3.4%
COc1ccc(C2C(C(C)=O)=C(O)C(=O)N2c2nc3ccccc3s2)c(OC)c1 (stereo not drawn) -1.5%
O=C1/C(=C/c2ccco2)N2CCC1CC2 -0.8%
Cc1cc(C)n(Cc2ccc(C(=O)O)o2)n1 -6.7%
CCOc1ccc(N(CC(=O)NCc2ccccc2)S(C)(=O)=O)cc1 -13.8%
O=c1/c(=C/c2ccc(-c3ccc([N+](=O)[O-])cc3Cl)o2)sc2nc3cc(Br)cnc3n12 1%
Cc1cc(O)c2c(-c3ccccc3)cc(=O)oc2c1 -1.9%
CCOC(=O)c1nnn(-c2nonc2N)c1CNC(C)C 6.2%
O=c1/c(=C\c2ccc(-c3cccc(Cl)c3)o2)sc2nc3ccccc3n12 0.1%
CCOC(=O)C1C(=O)CC(C)(O)C(C(=O)OCC)C1c1ccc(OCC)cc1 (stereo not drawn) 0.2% and -2.5%
COc1cccc(N2C(=O)/C(=C/c3ccccc3[N+](=O)[O-])SC2=S)c1 3%
O=C(O)c1cc(O)ccc1NC(=O)C(c1ccccc1)c1ccccc1 4.4%
CC(=O)Nc1ccc(N=Cc2ccc([N+](=O)[O-])s2)cc1 1.2%
Nc1cc(S(=O)(=O)O)cc2cccc(S(=O)(=O)O)c12 -2%
COc1ccc(-c2cc3ccccc3n2CC(O)CN2CCN(CCO)CC2)cc1 (stereo not drawn) -0.9%
COc1cc(/C=C2\SC(NC(C)=O)=NC2=O)cc(Br)c1OC 3.2%
COc1cc(C(=O)N2CCN(C3C4CC5CC(C4)CC3C5)CC2)cc(OC)c1OC (stereo not drawn) 3.7%
COc1ccccc1CNC(=O)c1ccc(NC(C)=O)cc1 2.6%
NC(=O)c1cc(NC(=O)COc2ccc(F)cc2)c(Cl)cc1Cl -1.1%
O=c1/c(=C/c2ccc(-c3ccccc3)o2)sc2nc3ccccc3n12 -5.1%
FC(F)(F)c1ccc2nnc(-c3cccc(Cl)c3Cl)n2c1 5.1%
COC(=O)C1=C(C)NC(=O)NC1c1ccc(OCCO)c(OC)c1 (stereo not drawn) 4.3%
O=C(Nc1ccc(NC(=O)c2ccc(-c3ccc(Br)cc3)o2)cc1)c1ccco1 -1.3%
Cc1cc(N2CCCC(C(=O)Nc3ccc4c(c3)CCC4)C2)n2ncnc2n1 (stereo not drawn) -8.9%
CN(C)CCCNC(=O)c1ccc(CN(c2ccccc2)S(C)(=O)=O)cc1 -6.3%
CCOCCOC(=O)c1cccc(NC(=O)/C=C/c2ccc(Cl)cc2Cl)c1 3.2%
Cc1cccc2cc(=O)[nH]c(C)c12 13.2%
Clc1ccc(-c2ccc(/C=C\c3nc4ccccc4o3)o2)cc1 4.5%
COC(=O)c1cc(C(=O)OC)cc(S(=O)(=O)O)c1 -0.1%
CCN(CC)CC(=O)Nc1c(Br)ccc2c1OCO2 -11.8%
Cc1ccc(C2CC(C(F)(F)F)n3nc(C(=O)N(Cc4ccccc4)Cc4ccccc4)cc3N2)cc1 (stereo not drawn) 3.9%
C=CCN1C(=O)NC(=O)/C(=C\c2ccc(OCc3ccc(Cl)cc3)c(OC)c2)C1=O 5.1%
CC1=CC(=O)C=C/C1=N\OS(=O)(=O)c1ccccc1 8.7%
CN(C)c1ccc(/C=C2/SC(N=Nc3c(O)[nH]c4ccccc34)=NC2=O)cc1 28.7%
CCn1c(SCC(=O)N/N=C/C=C/c2ccccc2)nc2ccccc21 1.5%
O=C1C(Cl)=C/C(=N\S(=O)(=O)c2ccc(Cl)cc2)C(Cl)=C1Cl -1%
CCCCOCCCNC(=O)N[C@@H](CC(C)C)C(=O)O 7.7%
COc1ccc(-n2c(O)c(/C=C3\C=CC=N3)c(=O)[nH]c2=O)cc1 2.1%
Cc1ccc(C)n1-c1ccc(Br)cc1C(=O)O 0.2%
Cc1ccc(-c2nc(CS(=O)CC(=O)NCCC(C)C)c(C)o2)cc1 (stereo not drawn) -10.1%
CCCCOC(=O)c1ccc(NC(=O)c2cncc(Br)c2)cc1 2.8%
Cn1c(O)c(N=NC(=O)COc2ccc3ccccc3c2)c2cc(Br)ccc21 3%
C=CCN1C(=O)/C(=C/c2ccc(Cl)cc2)C(=O)NC1=S 1.8%
C=CCN1C(=O)/C(=C\c2ccc(I)o2)C(=O)NC1=S 4.5%
CS(=O)(=O)N(CC(=O)NCc1ccccn1)c1ccc2c(c1)OCCO2 -1.1%
Cc1nonc1NC(=O)Nc1cccnc1 -4.7%
Cc1ccc(NC(=O)COc2ccc(Br)cc2)c(C)c1 2.7%
O=C(Nc1ccc(Br)cc1)N1CCCCCCC1 -0.5%
O=C1CCCC2=C1C(c1ccc(Cl)cc1)Nc1ccccc1N2 (stereo not drawn) 0.4%
Cc1c(N2C(=O)c3cccc([N+](=O)[O-])c3C2=O)c(=O)n(-c2ccccc2)n1C 1.8%
Cc1ccc(-c2ccccc2)n1-c1ccc(O)c(C(=O)O)c1 42.1%
O=C(Nc1ccc(Nc2ccccc2)cc1)c1cccc(F)c1 -0.3%
CCOCCOC(=O)C1=C(C)N(C)C(=O)NC1c1cc(Cl)c(O)c(OCC)c1 (stereo not drawn) -5.1%
O=C1C(Nc2ccc(Cl)cc2)=C(N2CCOCC2)C(=O)c2ccccc21 2%
Oc1ccccc1/C=N/Nc1cc(N2CCOCC2)nc(N2CCOCC2)n1 5.6%
CN(Cc1ccccc1)c1oc(-c2ccco2)nc1C#N -1.5%
CC(C)(C)C(=O)CC(O)(c1ccccc1)C(F)(F)C(F)F (stereo not drawn) -1.8%
c1ccc(-c2nnc(-c3ccccn3)nc2-c2ccccc2)cc1 -0.7%
